Composite z-score data for 32 compounds are collected here from PubChem BioAssay.

In the first assay the target is Carbonic anhydrase 2 (Homo sapiens) (UniProt P00918). Put plainly: CAII small-molecule binders, profiling panel, biochemical, small-molecule microarray, Alexa647-labelled CAII (AID 1122). The following applies: CAII-A647 binding fluorescence, higher = more signal.
Consider `C[C@H]1C2[C@H](Cc3ccccc3)NC(=O)[C@]23C(=O)NCC(=O)N2CCC[C@H]2C(=O)NC/C=C\C/C=C/C3[C@@H]2O[C@]12C` (some centres not stated), for which the composite z-score is 0.718.
For `COC(=O)C1=CC(CCCO)=CC(C2CC2)N(Cc2cccc(OC(F)(F)F)c2)C=C1C(=O)OC` (configuration not stated), the composite z-score came to 0.806.
Still for that read-out and setting: next, `CCCCC(O)C1C=CC2C(=O)NC(=O)C2N1Nc1ccccn1` (configuration not stated): 0.885; `CCCCC(=C=CC[C@H](O)c1ccc(OCCO)cc1)C[C@H](O)c1ccccn1`: 0.562; `CC(C)CNC(=O)[C@@H]1c2ccccc2C(=O)N(CC23CC4CC(CC(C4)C2)C3)[C@H]1c1ccc(CO)cc1`: 0.132.
In turn, `CCN(CC)c1ccc(N2CC=CC34O[C@@H]5C=CCOC(=O)[C@@H]5[C@H]3C(=O)N(CCCO)[C@@H]4C2=O)cc1` (some centres not stated) yielded a composite z-score of 0.862.

System in a further assay: not listed separately
Nature of the assay: COS7 lysate on small-molecule microarray, probe aHis, 635 nm (AID 1123).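 Further: z-score combines 667nm fluorescence intensity with signal-to-noise per printed compound spot.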 The note with it: COS7 cell lysate, fluorescence, higher = more signal.
For `C=CCNC(=O)[C@H]1[C@@H]2C(=O)O[C@@H](c3ccccc3)[C@@H](c3ccccc3)N2[C@@H](c2ccc(O)cc2)[C@]12C(=O)Nc1ccc(C#CC3=CCCCC3)cc12`, the composite z-score was determined as 1.52.
`COC(=O)[C@@]1(Cc2ccccc2)[C@H]2c3cc(C(=O)N4CCCC4)n(Cc4ccc(C(F)(F)F)nc4)c3C[C@H]2CN1C(=O)c1ccccc1` had a composite z-score of 3.1.
Take `O=C1OCCC/C=C\[C@H]2OC34C=CCN(Cc5ccccc5)C(=O)[C@H]3N(CCCCCO)C(=O)[C@@H]4C12` (some centres not stated): the composite z-score is 3.41.
The same measure, in the same setting: the figure for `CN(C)CCCNC(=O)[C@@]1(Cc2ccccc2I)c2ccccc2C(=O)N(Cc2ccccc2)[C@H]1c1ccc(CO)cc1` is 3.21.
Same read-out and setting: next, `COC(=O)c1c(CC[C@@H](CO)NC(=O)N[C@@H](Cc2ccccc2)Cn2cc(-c3cncn3C)nn2)oc(C(C)=O)c1C(=O)OC`: 1.95; `CC(c1ccccc1)C(O)C1C=CC2C(=O)N(c3ccccc3)C(=O)C2N1Nc1ccc(C#N)cc1` (configuration not stated): 3.28; `CC(=O)c1ccc(C(O)C2C=CC3C(=O)N(C)C(=O)C3N2NC(=O)OC(C)(C)C)cc1` (configuration not stated): 2.61.
Regarding `C=CCC(OC(C)=O)[C@@H]1[C@@H](N(Cc2ccc(-c3ccccc3)cc2)C(=O)c2cccc3ccccc23)c2cc(OCCCO)ccc2N1C(=O)c1ccc2ccccc2c1` (some centres not stated), the composite z-score is 0.116.
Same read-out and setting: next, `COC(=O)[C@@H]1N=C(c2ccc(OCCCO)cc2)O[C@@H]1c1ccccc1CN=[N+]=[N-]`: 1.18.
With `CCOC(=O)C1=CC[C@@H](c2ccccc2)N(S(=O)(=O)c2ccc(C)cc2)[C@H]1C#N`, the composite z-score worked out at 1.67.
As for `CC#CCO[Si](C#CCCCCCC)(C(C)C)C(C)C`, the composite z-score is -0.0607.
`C=CCC(OC(C)=O)[C@@H]1[C@@H](N(Cc2ccc(-c3ccccc3)cc2)C(=O)c2ccc(C)cc2)c2cc(OCCCO)ccc2N1C(=O)c1ccc2ccccc2c1` (some centres not stated) returned a composite z-score of 0.756.
The same measure, in the same setting: next, `COc1ccc(C(O)C2C=CC3C(=O)N(C)C(=O)C3N2Nc2ccc([N+](=O)[O-])cc2[N+](=O)[O-])cc1OCc1ccccc1` (configuration not stated): 2.36.
Same read-out and setting: the figure for `CN1C(=O)C2C=CC(C(O)c3ccc(-c4ccccc4)s3)N(Nc3ccccc3)C2C1=O` (configuration not stated) is 1.94; for `N#Cc1ccc(C(O)C2C=CC3C(=O)NC(=O)C3N2Nc2ccccn2)cc1` (configuration not stated) it is 0.767.
Compound `CCCC=C(CCC)[C@@H](NC(=O)c1ccco1)c1ccc(C(=O)OC)cc1` returned a composite z-score of 2.72.
Same read-out and setting: the figure for `COc1ccc([Si](C)(C)[C@@H]2[C@@H](CC(=O)N(CCO)Cc3ccccc3)O[C@]3(C(=O)N(Cc4ccc(N5CCC5=O)cc4)c4ccccc43)[C@H]2C)cc1` is 0.711; for `Cc1ccc(F)cc1S(=O)(=O)N[C@@H]1CCN(Cc2ccc3[nH]ccc3c2)C1` it is 0.95.
Still for that read-out and setting: the figure for `C=C(/C(=C/C[C@H](OC(=O)c1ccncc1)c1ccccc1OCCO)c1cc(C(=O)OC)ccc1OC)C(C)C` is 0.537; for `CCOC(=O)C1=CC[C@@H](c2ccc(F)cc2)N(S(=O)(=O)c2ccc(C)cc2)[C@H]1c1ccc([N+](=O)[O-])cc1` it is 2.
As to `C=CC[C@@]1(C(=O)N(C)C)N=C(c2ccc(OCCCO)cc2)O[C@@H]1c1ccccc1`, the composite z-score was 2.59.
On to `CC(C)C(=C=CC[C@@H](O)c1cccc(OCCO)c1)CCO`, for which the composite z-score was found to be 0.502.
Consider `[N-]=[N+]=NCc1ccccc1C[C@]1(C(=O)N2CCOCC2)N=C(c2ccc(OCCCO)cc2)O[C@H]1c1ccccc1CN=[N+]=[N-]`, for which the composite z-score stood at 3.34.
Same read-out and setting: next, `COc1ccc(NN2C(C(O)c3cc(C(F)(F)F)cc(C(F)(F)F)c3)C=CC3C(=O)N(C4CCCCC4)C(=O)C32)cc1` (configuration not stated): 1.5; `CC=CC(O)C1C=CC2C(=O)N(C)C(=O)C2N1NC(=O)OC(C)(C)C` (configuration not stated): 0.439.
The same measure, in the same setting: the figure for `[N-]=[N+]=NCc1ccccc1[C@@H]1OC(c2ccc(OCCCO)cc2)=N[C@]1(Cc1ccccc1)C(=O)NCc1ccccc1` is 2.99.
